# RE007 growth inh – qHTS Assay for Inhibitors of the HIV-1 protein Vpr; hit rate 0.21% among 360,000; S. pombe RE007 Vpr strain, BacTiter-Glo ATP luminescence, 24 h; Potency, µM (doses to about 92.2 µM), inactives show top-dose activity change, negative = less growth, most hits filed as inhibitors; active = well fitted falling curve with a large enough effect; inconclusive = small, poorly fitted or top-dose-only effect; inactive = no such curve, though single readings can be large or run the other way; also: % is scaled to controls: 0 for no effect and ±100 for the full control effect; nearly all actives have a fitted effect of over 50% in size
#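 Fission yeast RE007 carrying one integrated HIV-1 vpr copy, seeded at OD 0.01 in PMG+AL medium with 23 nL pinned compound. Grown 24 h at 30 degrees; viability read by BacTiter-Glo luminescence after 5 min.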
# NS1 inh – qHTS Assay for Inhibitors of Influenza NS1 Protein Function; Potency, µM (titrated, usually from 46.1 µM), without a hit: at the top dose activity, positive = more growth; hit rate 0.4% among 270,000; AID 2326, 2010; calls by dose curve; also: actives are rising curves; nearly all actives have a fitted effect of over 50% in size
#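 Compounds were scored for reversing the slow growth caused by influenza A NS1 in S. cerevisiae, measured by optical density at 600 nm. Assay medium contained 2% galactose at pH 6.0; NS1-free yeast of the same strain were the positive control.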
# LmPK inh – qHTS Assay for Inhibitors of Leishmania Mexicana Pyruvate Kinase (LmPK); Q27686; purified LmPK, Kinase-Glo ATP luminescence, 1 h; Potency, µM (titrated, usually from 57.5 µM), without a hit: at the top dose activity change, negative = inhibition, hits mostly inhibitors; hit rate 0.37% among 290,000; also: % is scaled to controls: 0 for no effect and ±100 for the full control effect
# Target sequence (Q27686 whole entry, looked up): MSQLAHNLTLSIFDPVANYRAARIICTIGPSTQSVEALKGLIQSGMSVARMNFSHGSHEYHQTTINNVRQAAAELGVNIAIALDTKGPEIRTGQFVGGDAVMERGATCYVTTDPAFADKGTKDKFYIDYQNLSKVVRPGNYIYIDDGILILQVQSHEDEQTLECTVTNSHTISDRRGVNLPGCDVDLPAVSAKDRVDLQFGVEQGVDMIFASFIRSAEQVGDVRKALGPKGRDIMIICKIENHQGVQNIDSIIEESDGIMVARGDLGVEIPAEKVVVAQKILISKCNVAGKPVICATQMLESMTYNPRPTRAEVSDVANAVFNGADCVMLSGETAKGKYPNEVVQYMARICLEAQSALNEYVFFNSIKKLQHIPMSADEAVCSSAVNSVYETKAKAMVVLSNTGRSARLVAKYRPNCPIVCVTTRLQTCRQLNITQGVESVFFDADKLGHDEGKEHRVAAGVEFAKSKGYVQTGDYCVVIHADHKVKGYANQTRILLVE
#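 ATP generated from ADP (0.1 mM) and PEP (0.5 mM) by 0.1 nM LmPK over 1 h at room temperature (pH 7.2 imidazole buffer) was detected by coupled luciferase luminescence. Values were normalized to uninhibited and no-enzyme wells.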
# Tb PYK inh – qHTS of Trypanosoma Brucei Inhibitors; TbPYK enzyme, Kinase-Glo Plus ATP luminescence, 45 min; Potency, µM (titrated, usually from 76.8 µM), for the others: top-dose activity, negative = inhibition, most hits filed as inhibitors; hit rate 0.12% among 410,000; AID 624173, 2012; also: % is scaled to controls: 0 for no effect and ±100 for the full control effect; nearly all actives have a fitted effect of over 50% in size
#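 Glycolytic pyruvate kinase of T. brucei was incubated with substrate, test compound and 130 uM ADP for 45 minutes at room temperature. Luminescent Kinase-Glo Plus signal was measured after 10 minutes.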
# Starred values were filed as active, the others as inactive; ? = inconclusive; . = no result shown; [ ] = another dose, or the depositor's remark. Shown are actives, neighbours in structure and some others; about 0.77% of the full set was active somewhere. Unless noted, calls follow the shape of the dose curve; as a rule, active = well fitted curve in the direction sought with a large enough effect; inconclusive = small, poorly fitted or top-dose-only effect, or another doubt; inactive = no such curve, though single readings can be large; an effect the other way counts as inactive or inconclusive. Potency is read from the fitted curve at half-maximal effect.
SMILES,RE007 growth inh,NS1 inh,LmPK inh,Tb PYK inh
CC1=C(C#N)C(=O)NC(=O)/C1=C\c1ccc(-c2cc(C)c(C)cc2[N+](=O)[O-])o1,?,.,1%,-26%
COc1ncnc2sc(-c3ccccc3)cc12,?,-67%,13µM*,?
CCOC(=O)c1cc2c(=O)n3ccccc3nc2n(CCOC)c1=NC(=O)c1c(-c2ccccc2Cl)noc1C,.,.,.,3%
Nc1ccc(S(N)(=O)=O)cc1,-4%[18.4 µM],.,.,6%
CN(C)c1ccc(/C=N/n2c(-c3cccnc3)n[nH]c2=S)cc1,12%,-3%,0%,2.8µM*
Nc1nc2c(s1)CCc1c-2cnn1-c1ccccc1,.,-134%,14µM*,?
O=C(O)c1cc(-c2ccc3c(c2)OCO3)nc2ccccc12,-17%,-9%,5%,-14%
CC(C)(C)c1cc(Br)c(O)c(CN(Cc2cc(C(C)(C)C)cc(Br)c2O)C2CCCCC2)c1,.,-13%,.,.
Cc1occc1C(=O)Nc1ccc2c(c1)OCO2,-7%,-11%,14µM*,-16%
Nc1ccc(-c2nc3ccc(N)cc3s2)cc1,?,-43%,14µM*,-9%
O=Nc1c(-c2ccccc2)cc2ccccn12,13µM*,10%,-6%,-2%
CCCc1cc(-c2n[nH]c(=S)n2CC)cs1,7%,.,?,8.9µM*
O[C@@H](c1cc(C(F)(F)F)nc2c(Cl)cc(Cl)cc12)C1CCCCN1 (stereo partly drawn),.,-3%,.,.
S=c1[nH]nc(-c2ccco2)n1/N=C/c1ccc(Cl)cc1,2%,-23%,-12%,4µM*
Cc1oc(=O)c(NC(=O)c2ccccc2)cc1C(=O)c1ccccc1,20µM*,-107%,-12%,-20%
COc1ccccc1Nc1nn2c(=O)c3ccc(C(=O)NCCc4ccccc4)cc3nc2s1,.,.,.,6%
O=C(O)c1ccc(N=Nc2c(O)[nH]c3ccccc23)cc1,?,3%,14µM*,-28%
C/C(=N/Nc1nc(C)cc(=O)[nH]1)C(=O)O,.,0%,.,.
CCOc1cc(/C=C2\SC(=Nc3ccc(F)cc3)N(c3ccc(F)cc3)C2=O)ccc1OCC(=O)O,.,?,0%,.
Cc1occc1C(=O)N/N=C/c1ccc(N(C)C)cc1,?,-42%,10µM*,?
COc1ccc(O)c(/C=N/NC(=S)Nc2cccc(S(=O)(=O)N(C)C)c2)c1,15%,?,5%,-20%
CCOC(=O)C1CCN(C2CC(=O)N(c3ccc(OCC)cc3)C2=O)CC1 (stereo not drawn),18µM*,-61%,1%,4%
Cc1ccc(NC(=O)Cn2sc3nc(C)cc(C)c3c2=O)c(Cl)c1,22%,0%,-18%,2.5µM*
Cc1[nH]n(-c2ccccc2)c(=S)c1C=Nc1ccc([N+](=O)[O-])cc1,39%,2%,-26%,2.8µM*
COC(=O)[C@]12CCC(C)(C)C[C@@H]1[C@@H]1C(=O)C=C3[C@@]4(C)C=C(C#N)C(=O)C(C)(C)[C@@H]4CC[C@@]3(C)[C@]1(C)CC2,.,.,.,1%
SMILES,RE007 growth inh,NS1 inh,LmPK inh,Tb PYK inh
COC(=O)c1cc2oc(C)cc2n1CC(=O)Nc1ccc(C(C)C)cc1,.,.,.,-10%
Cc1cnc(NC(=O)c2cc(S(=O)(=O)N(C)C)ccc2N2CCCC2)s1,9%,.,.,4%
CCN(CC)c1ccc(/C=C2\CCC(/C=C(\C#N)C(=O)Nc3ccccc3F)=C2N2CCOCC2)cc1,-4%,-1%,11µM*,-19%
Cc1cccc(C)c1NC(=O)c1ccc2nc(CCc3ccccc3)oc2c1,.,.,.,-3%
CCOc1ccc(NC(=O)c2nn(C)cc2Br)cc1,-3%,-14%,32µM*,-15%
COc1ccc(C(=O)Nc2ccccc2-c2nnn(CC(=O)N3CCOCC3)n2)cc1,10%,1%,-2%,6%
CCc1ccc(N2C(=O)CC(N3CCC(C(=O)OC)CC3)C2=O)cc1 (stereo not drawn),10µM*,-34%,-4%,1%
S=c1[nH]nc(-c2ccc(Cl)cc2)n1Cc1ccccc1,3%,12%,13µM*,?
COc1ccc(NC(=O)Nc2ccccc2SC)cc1,-15%,-8%,10µM*,-19%
CCOC(=O)N1CCN(c2c(NCCCN(CC)CC)c(=O)c2=O)CC1,6%,10%,3%,5%
O=C(/C=C/c1ccccc1)NCCO,.,.,.,-7%
